# HT1080-NT tox: qHTS for induction of synthetic lethality in tumor cells producing 2HG: qHTS for the HT-1080-NT fibrosarcoma cell line; 1.6% of 360,000 active; Potency, µM (series often up to 46.1 µM), most hits filed as cytotoxic; AID 686970, 2013; HT-1080-NT fibrosarcoma viability, CellTiter-Glo ATP luminescence, 48 h;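 also: NT is the 2HG producing partner of a matched IDH1 knockdown line; nearly all actives have a fitted effect of over 55% in size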
#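 HT-1080-NT fibrosarcoma cells (2HG-overproducing), 750 cells/well in RPMI with 5% FBS, dosed after 2 h and incubated 48 h at 37C. CellTiter-Glo luminescence normalized to DMSO and no-cell wells; concentration-response curves fitted and classed.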
# TDP1 cell CPT: qHTS for Inhibitors of human tyrosyl-DNA phosphodiesterase 1 (TDP1): qHTS in cells in presence of CPT; chicken DT40 Tdp1-/-;hTDP1 cells + 20 nM CPT, ATP luminescence, 48 h; Potency, µM (top dose mostly 46.2 µM), usual class: inhibitors; 12% of 420,000 active; AID 686979, 2013; also: nearly all actives have a fitted effect of over 55% in size
#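 Cell growth measured by CellTiter-Glo luminescence after a minimum 48 h, 37 C compound exposure with 20 nM CPT in Tdp1-knockout DT40 cells stably expressing hTDP1, seeded 400/well; qHTS titration format.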
# KB-V1 MDR tox: qHTS assay for MDR1-selective chemotherapeutics: Primary screen using the drug-selected MDR subline cells KB-V1; Potency, µM (highest dose often 46.1 µM), actives largely listed as cytotoxic; KB-V1 MDR cells viability, CellTiter-Glo, 72 h; 3.4% of 400,000 active; AID 1347076, 2019; also: nearly all actives have a fitted effect of over 60% in size
#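 Readout: CellTiter-Glo luminescence, 10 min after addition. Cells: KB-V1 MDR subline, 72 h at 37 degrees C with compound. Analysis: corrected, normalized data fitted to concentration-effect curves.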
# HT1080 IDH1KD tx: qHTS for induction of synthetic lethality in tumor cells producing 2HG: qHTS for the HT-1080-IDH1KD cell line; HT-1080 IDH1 knockdown viability, ATP luminescence, 48 h; Potency, µM (series often up to 46.1 µM), usual class: cytotoxic; 2% of 360,000 active; AID 686971, 2013
#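 In this qHTS, HT-1080 cells depleted of IDH1 are exposed for 48 h at 37 °C to compound titrations. Toxicity is scored from CellTiter-Glo luminescence, with DMSO as full viability and medium alone as none.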
# DT40 TDP1 no CPT: qHTS for Inhibitors of human tyrosyl-DNA phosphodiesterase 1 (TDP1): qHTS in cells in absence of CPT | AID 686978, 2013 | DT40 Tdp1-/- hTDP1 cells, no CPT, ATP luminescence, 48 h | Potency, µM (series often up to 46.2 µM), actives largely listed as inhibitors | 15% of 420,000 active; also: nearly all actives have a fitted effect of over 55% in size
#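 Luminescent ATP content (CellTiter-Glo) served as the growth readout. Knockout chicken DT40 cells expressing human TDP1 were exposed to compounds without camptothecin for a minimum 48 hr at 37 °C.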
# KB-3-1 tox: qHTS assay for MDR1-selective chemotherapeutics: Primary screen using the parental adenocarcinoma cell KB-3-1. Potency, µM (titrated, usually from 46.1 µM), actives largely listed as cytotoxic. AID 1347075, 2019. KB-3-1 viability, CellTiter-Glo ATP luminescence, 72 h. 1.4% of 400,000 active; also: nearly all actives have a fitted effect of over 60% in size
#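 72 h, 37 °C compound treatment of KB-3-1 parental cells; CellTiter-Glo added, 10 min, luminescence read. Data corrected against DMSO-only plates and normalized before curve fitting.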
# A number is an active result; - = inactive; ? = inconclusive; . = no result given; [ ] = dose if it differs, or a comment. Hits are enriched below; roughly 19% of the tested compounds scored in any of these assays. Calls follow the shape of the dose curve; as a rule, active = well fitted curve in the direction sought with a large enough effect; inconclusive = small, poorly fitted or top-dose-only effect, or another doubt; inactive = no such curve, though single readings can be large; an effect the other way counts as inactive or inconclusive.
SMILES,HT1080-NT tox,TDP1 cell CPT,KB-V1 MDR tox,HT1080 IDH1KD tx,DT40 TDP1 no CPT,KB-3-1 tox
COc1ccc(NS(=O)(=O)c2ccc(N3CCOCC3)c(NC(=O)C(C)C)c2)cc1,-,16.4µM,18.4µM,-,18.4µM,?
CCc1nc2ccc(C(=O)N(C)CCCN(C)C)cn2c1N(C)CCCc1ccccc1,?,?,-,?,?,-
c1ccc(CN=C(NCc2ccccc2)NCc2ccccc2)cc1,?,2.31µM,-,16.4µM,2.91µM,?
O=C(CCN1C(=O)C2C3C=CC(C3)C2C1=O)N1CCN(c2cccc(Cl)c2)CC1 (stereo not drawn),-,16.4µM,?,-,16.4µM,-
COc1ccc(Cl)cc1NC(=O)Cn1nc(Cc2ccncc2)c2ccccc2c1=O,.,?,.,.,23.1µM,.
CC1CCCN(CCOc2cccc(Oc3ccccc3)c2)C1 (stereo not drawn),?,26µM,-,-,?,-
COC(=O)c1c(-c2ccc(Br)cc2)csc1NC(=O)Cc1ccc(OC)c(OC)c1,-,?,7.3µM,-,10µM,?
COc1ccc(C2/C=C\CN(C(=O)c3ccccc3)[C@H](Cc3ccccc3)C(=O)N2Cc2ccc(F)cc2)cc1 (stereo partly drawn),-,21µM,-,-,15µM,?
COc1ccc(Cl)cc1NC(=O)c1cccc(S(=O)(=O)Nc2c(C)n(C)n(-c3ccccc3)c2=O)c1,-,-,-,-,-,-
O=C(C[n+]1ccc(/C=N/O)cc1)NC1CCCCC1,-,-,-,-,-,-
C=CCOc1c(OC)cc(/C=N/Nc2cccc(C(=O)O)c2)c(Br)c1Br,?,16.4µM,-,?,16.4µM,-
O=C(Cn1c(=O)oc2cc(S(=O)(=O)NCc3ccccc3)ccc21)Nc1cccc(F)c1,.,?,-,.,?,-
Cc1ccc(C(=O)c2cn(Cc3cccc(Cl)c3)c3nc(C)ccc3c2=O)cc1,.,?,?,.,?,-
COc1ccccc1Cc1c(-c2ccc(F)cc2)nc2ccc(Cl)cn12,-,?,-,-,?,-
O=C(Nc1cccc(S(=O)(=O)N2CCCCC2)c1)C1CCN(C(=O)c2ccc(Cl)cc2)CC1,-,?,.,-,?,.
Cc1ccc(C2=Nc3ccccc3NC(c3ccncc3)=N2)cc1,.,?,-,.,13µM,-
CCc1nc2ccccc2n1CCCCOc1ccc(Cl)cc1,.,21µM,-,.,?,-
O=C(Nc1ccc(N2CCOCC2)cc1)c1nc2ccccc2s1,?,-,-,-,-,-
C=CCn1c(C)nnc1SCC(=O)c1[nH]c(C)c(C(C)=O)c1C,-,-,-,-,-,-
COc1ccc(-n2nc(C(=O)NCC(=O)NCC3CCCO3)c3ccccc3c2=O)cc1Cl (stereo not drawn),-,-,9.2µM,-,-,-
O=S(=O)(c1ccc(Cl)cc1Br)N1CCCCC1,-,-,18.4µM,-,-,?
CCOC(=O)C1(CCOC)CCN(C/C=C/c2ccccc2OC)CC1,-,10µM,-,-,10µM,?
COc1ccc(NC(=O)C[C@H]2C(=O)N(c3ccc(OC)cc3)C[C@@H]2c2ccc(Br)cc2)cc1,-,?,?,-,23µM,-
CCNC(=O)C1(C)CCCN1Cc1cccc(C(F)(F)F)c1 (stereo not drawn),-,18µM,-,-,18µM,-
CCOC(=O)N1CCN(Cc2cn[nH]c2-c2cccc3ccccc23)CC1,-,-,?,-,?,-
COc1cc2c(cc1OC)CN(C(=O)CN1CCN(S(=O)(=O)c3ccccc3)CC1)CC2,-,?,-,-,?,-
